Screens from PubChem.
This is a sample that favours compounds with a hit; in the whole collection about 12% have one here.
G9a block: qHTS Assay for Inhibitors of Histone Lysine Methyltransferase G9a; G9a H3K9 monomethylation, AlphaScreen, 2 h; 350,000 tested, 8.8% active; Histone-lysine N-methyltransferase EHMT2 (Homo sapiens), Q96KQ7; AID 504332, 2011; Potency, µM (highest dose often 102 µM), for the others: top-dose activity, negative = inhibition, hits mostly inhibitors; also: % is scaled to controls: 0 for no effect and ±100 for the full control effect; nearly all actives have a fitted effect of over 75% in size
Target sequence (Q96KQ7 913-1193 limits assumed): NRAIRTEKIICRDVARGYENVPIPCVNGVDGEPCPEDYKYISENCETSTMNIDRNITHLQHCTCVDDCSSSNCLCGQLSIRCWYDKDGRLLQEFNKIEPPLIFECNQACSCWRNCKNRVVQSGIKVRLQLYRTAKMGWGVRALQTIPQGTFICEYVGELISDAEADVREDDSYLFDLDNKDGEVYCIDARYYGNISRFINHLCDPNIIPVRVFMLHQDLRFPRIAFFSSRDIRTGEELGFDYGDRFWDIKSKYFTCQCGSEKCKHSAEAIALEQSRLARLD
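Using a bead-based AlphaScreen, monomethylated H3K9 product from 2 h room-temperature reactions (G9a 20 nM, peptide 500 nM, SAM 20 uM) was detected with 0.5 ug/mL rabbit anti-H3K9me1 antibody.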
Sfp inh: qHTS Assay for Inhibitors of Bacillus subtilis Sfp phosphopantetheinyl transferase (PPTase) | Biochemical Sfp PPTase activity, qHTS | 4'-phosphopantetheinyl transferase ffp (Bacillus subtilis), Q9F4F7 | Potency, µM, for inactives: largest response in the series, negative = inhibition, hits mostly inhibitors | 310,000 tested, 3.5% active;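 also: the enzyme is Sfp with the accession as filed and its product quenches rhodamine fluorescence; 0% = enzyme reaction without inhibitor and -100% = no enzyme wells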
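After 15 min at room temperature with compound, 15 nM Sfp received 5 uM rhodamine-CoA plus 12.5 uM BHQ-2-ybbR (50 mM Hepes pH 7.6, 10 mM MgCl2). Rate came from the fluorescence difference over 30 min, ex 525/em 598 nm.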
HP1b binding inh: HTS for Inhibitors of HP1-beta Chromodomain Interactions with Methylated Histone Tails; AlphaScreen HP1-beta / biotin-H3K9me3 peptide binding; Potency, µM (doses to about 114 µM), for the others: at the highest dose activity change, negative = inhibition, hits mostly inhibitors; 390,000 tested, 0.56% active; also: nearly all actives have a fitted effect of over 70% in size
Target sequence (P83916 whole entry, looked up): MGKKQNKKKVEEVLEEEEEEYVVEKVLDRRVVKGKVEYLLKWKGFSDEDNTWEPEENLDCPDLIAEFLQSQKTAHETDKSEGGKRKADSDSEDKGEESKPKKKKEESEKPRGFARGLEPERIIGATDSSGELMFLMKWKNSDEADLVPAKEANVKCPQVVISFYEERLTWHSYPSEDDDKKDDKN
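HP1-beta protein (50 nM final) preincubated 30 min at room temperature with biotinylated H3(1-18)K9me3 peptide (50 nM) in PBS pH 7.4, 0.01% Tween-20, then compound added for 30 min. AlphaScreen streptavidin donor/nickel chelate acceptor beads (10 ug/mL final), 30 min dark, luminescence read.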
BAZ2B inh: qHTS Assay for Inhibitors of BAZ2B; Potency, µM (highest dose often 114 µM), for the others: top-dose activity change, negative = inhibition, hits mostly inhibitors; 360,000 tested, 4.4% active; AlphaScreen BAZ2B-H3K14Ac peptide displacement; Bromodomain adjacent to zinc finger domain protein 2B (Homo sapiens), Q9UIF8; AID 504333, 2011; also: % is scaled to controls: 0 for no effect and ±100 for the full control effect; nearly all actives have a fitted effect of over 60% in size
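In this displacement format the biotinylated H3(5-23) peptide acetylated at Lys14 serves as ligand at 50 nM, with BAZ2B at 50 nM in PBS pH 7.4 containing 0.01% Tween-20. Donor and acceptor beads are 10 ug/mL final.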
JMJD2A Tudor: qHTS Assay for Inhibitors of JMJD2A-Tudor Domain; AID 504339, 2011; Potency, µM (titrated, usually from 114 µM), for inactives: top-dose activity change, negative = inhibition, actives largely listed as inhibitors; Lysine-specific demethylase 4A (Homo sapiens), O75164; AlphaScreen JMJD2A-Tudor / H3K4me3 peptide binding; 390,000 tested, 4.4% active; also: % is scaled to controls: 0 for no effect and ±100 for the full control effect; nearly all actives have a fitted effect of over 50% in size
Active calls of the source: *; ? = inconclusive; · = no result given; [ ] = another dose, or the depositor's remark. Calls follow the shape of the dose curve; as a rule, active = well fitted curve in the direction sought with a large enough effect; inconclusive = small, poorly fitted or top-dose-only effect, or another doubt; inactive = no such curve, though single readings can be large; an effect the other way counts as inactive or inconclusive. Potency is read from the fitted curve at half-maximal effect.

SMILES	G9a block	Sfp inh	HP1b binding inh	BAZ2B inh	JMJD2A Tudor
CN(C)c1ccc(C(CNS(=O)(=O)c2ccc([N+](=O)[O-])cc2)N2CCOCC2)cc1 (stereo not drawn)	-3%[0.501 µM]	·	-12%	?	?
CCn1nc(C)c(/C=N/NC(=O)c2ccc3c(c2)c(C)c(C)n3Cc2ccccc2)c1C	?	-10%	-16%	?	35µM*
COc1ccc(NC(=O)c2cc(-c3ccncc3)nc3ccc(Br)cc23)cc1OC	11%	?	23%	-25%	-18%
Oc1ccc(C=Nc2cccc3ncccc23)c(O)c1	-16%[59 µM]	-5%	16%	11%	?
Oc1ccccc1C=NCc1ccccc1	12%[12.7 µM]	1%	·	·	·
NCCCNC(=O)c1ccc(/C=N/O)nc1	2.8µM*	71µM*	1%	22µM*	8.9µM*
Cc1ccc2[nH]c(C(=O)N/N=C/c3ccccc3O)c(C)c2c1	14%	21%	26%	-10%	-21%
Nc1ncnc2c1cnn2-c1ccccc1	-5%	-12%	19%	2%	-5%
CC(C)C[C@@H](CC(=O)N[C@@H](CCC(=O)O)CC(=O)O)NC(=O)[C@@H]1CCCC[C@H]1NC(=O)C[C@H](CCCN)NC(=O)C[C@H](Cc1ccccc1)NC(=O)[C@@H]1CCCC[C@H]1N	·	-16%	·	·	·
CCOc1ccc(N2Nc3n[nH]c(N)c3N2)cc1	8.9µM*	12%	-15%	?	?
CCOC(=O)N1CCN(C(=O)COC(=O)CSc2ccc([N+](=O)[O-])cc2)CC1	?	·	25%	7%	-3%
CCOC(=O)c1[nH]c(C)c(CCC(=O)Nc2cccc(SC)c2)c1C	?	·	-6%[57 µM]	-22%	-33%
O=S(=O)(c1ccccc1)c1nc(-c2ccco2)oc1NCCCN1CCOCC1	14µM*	?	27%	-30%	-3%
O=C(CSc1ccc([N+](=O)[O-])cc1)Nc1cccc(S(=O)(=O)Nc2ccccc2F)c1	?	45µM*	?	-31%	?
CN(C)c1ccc(CNC(=O)CN2C(=O)CCn3nc(-c4cn(C)c5ccccc45)cc32)cc1	?	·	-9%[57 µM]	45µM*	50µM*
COc1ccc(NC(=O)Cc2ccccc2)cn1	-6%	-1%	-11%	-2%	-25%
CN(c1nnc(N)s1)C1CCCCC1	40µM*	4%	41%	-1%	-1%
OC1(Cc2cc(-c3ccccc3)no2)CCN(CCCc2ccccc2)CC1	10%[59 µM]	17%	17%	12%[0.457 µM]	-7%
COc1ccc(NC(=O)C2CCCN(C(=O)c3cnn(-c4ccc(F)cc4)c3-n3cccc3)C2)cc1 (stereo not drawn)	-4%[59 µM]	·	21%	-23%	-13%
O=C1/C(=C\c2cccs2)Sc2ccc3ccccc3c21	7.9µM*	-1%	?	?	?
Cc1ccccc1-c1nc2c(c(SCc3cccc(Cl)c3)n1)Cc1c(CO)cnc(C)c1O2	-8%[59 µM]	·	26%	-9%	-12%
C=C(C)C1COc2cc3oc(=O)ccc3cc2O1 (stereo not drawn)	-32%[2.33 µM]	11%	·	·	·
CCCN(CCC)C(=S)NC(=O)c1ccc(-c2ccccc2)cc1	30%[12.7 µM]	?	16%	?	50µM*
CC/C(=N/Nc1ccccc1)c1cnnc(-c2ccccc2)n1	7.1µM*	-7%	1%	11%	-20%
CC1CCCC(C)N1C(=O)c1cc(-c2ccco2)on1 (stereo not drawn)	50µM*	-2%	24%	0%	-7%
SMILES	G9a block	Sfp inh	HP1b binding inh	BAZ2B inh	JMJD2A Tudor
Cc1cccc(NC(=O)Cn2cc(C(=O)C3CCCCC3)c3ccccc32)c1	44%[59 µM]	·	59%	33%	4%
COc1ccc(OC)c(-n2c(-c3ccc(O)cc3O)n[nH]c2=S)c1	·	89µM*	10%	-8%	4µM*
COc1cc(CNCc2cccc3ccccc23)cc(OC)c1	50µM*	-10%	11%	50µM*	25µM*
CCCn1c2ccccc2c2cnn(CC(=O)NCCc3ccc(OCC)cc3)c(=O)c21	5%[59 µM]	·	10%	4%	-16%
Nc1nc(Nc2ccccc2)nc2c1ncn2[C@@H]1O[C@H](CO)[C@H](O)[C@H]1O	13%[12.7 µM]	·	·	·	·
CCC(OC(=O)c1cccs1)C(=O)NCc1ccco1 (stereo not drawn)	-5%[12.7 µM]	-8%	29%	5%	-11%
COc1ccc(C(=O)OCC(=O)NCc2ccco2)cc1OC	45µM*	0%	16%	-35%	-26%
COc1cc(C)ccc1OCC(=O)OCC(=O)c1cc(C)n(CC2CCCO2)c1C (stereo not drawn)	25%[12.7 µM]	·	-4%	-32%	-8%
O=C1CSC(c2ccc(Cl)cc2)N1C1CCCCC1 (stereo not drawn)	13%[59 µM]	9%	30%	7%	3%
CN1CCN(c2ncc3nc(-c4ccc(Cl)cc4)c(=O)n(C)c3n2)CC1	3%[0.501 µM]	-5%	·	·	·
COc1cccc(/C=C2/SC(=S)N(CCC(=O)N3CCOCC3)C2=O)c1	?	15%	-5%	1%	56µM*
CN1CCN(C(=O)CCN2C(=O)/C(=C/c3cccc(Br)c3)SC2=S)CC1	25µM*	-3%	-2%	-38%	-21%
O=S(=O)(O)c1ccc(O)c2cc(Nc3ccccc3)ccc12	·	·	2µM*	·	2.8µM*
CCc1ccc2nc3nc(C)cc(C)c3c(N)c2c1	9%[59 µM]	4%	5%	-4%	-10%
O=C(O)c1cnc2ccccc2n1	13%[59 µM]	-18%	?	?	20µM*
CC(C)(C)C(=O)/C(=C/c1ccncc1)n1cncn1	·	35µM*	17%	-4%	-21%
CCN1/C(=C/c2cc[n+](C)cc2)C=Cc2cc(C)ccc21	2.2µM*	?	?	?	?
CC(=O)c1cccc(NC(=S)N2CCN(S(=O)(=O)c3ccccc3)CC2)c1	45µM*	-22%	?	-20%	-15%
CC1CCCN(S(=O)(=O)c2ccc(C(=O)Nc3nnc(C4CC4)o3)cc2)C1 (stereo not drawn)	42%	22%	51%	35µM*	?
Nc1cc(=O)[nH]c(SCc2cccc3ccccc23)n1	24%	-2%	31%	-5%	-19%
NC(=O)C1CCCN(Cc2ccc(Cl)cc2)C1 (stereo not drawn)	3.5µM*	-2%	-56%	79µM*	3.2µM*
COc1ccc(Nc2c(-c3ccc(C)cc3)nc3cnccn23)cc1	50µM*	5%	-13%[57 µM]	?	45µM*
CC(=O)c1cccc(N=Nc2c(C)[nH]c3ccccc23)c1	10µM*	-3%	-31%	35µM*	?
COc1ccc(S(=O)(=O)N2CCC(N3CCN(Cc4ccc(F)cc4)C(=O)C3=O)CC2)cc1	-25%[59 µM]	·	26%	-4%	-6%
Cc1nc(N2CCN(C)CC2)c2cc(-c3ccccc3)sc2n1	50µM*	?	28%	16%	-11%
Cc1nn(-c2ccccc2)c(N2CCCC2)c1/C=N/NC(=O)c1ccccc1O	19%	10%	16%	-24%	-23%
COc1ccc2[nH]c(=O)c(CNc3ccccc3C)cc2c1	10µM*	22µM*	-2%	-1%	-27%
